The list is not random: actives were taken first. Their share in the collection is about 19%.
DT40 TDP1 no CPT – qHTS for Inhibitors of human tyrosyl-DNA phosphodiesterase 1 (TDP1): qHTS in cells in absence of CPT | DT40 Tdp1-/- hTDP1 cells, no CPT, ATP luminescence, 48 h | Potency, µM (doses to about 46.2 µM), hits mostly inhibitors | 420,000 compounds, 15% hits | AID 686978, 2013; also: nearly all actives have a fitted effect of over 55% in size
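Growth kinetics read by CellTiter-Glo luminescence after ≥48 hr at 37 °C. Cells: DT40 Tdp1-/- stably carrying human TDP1, 400 per well, compound exposure in the absence of CPT (DMSO vehicle).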
DT40 TDP1 CPT – qHTS for Inhibitors of human tyrosyl-DNA phosphodiesterase 1 (TDP1): qHTS in cells in presence of CPT. Potency, µM (highest dose often 46.2 µM), usual class: inhibitors. 420,000 compounds, 12% hits. chicken DT40 Tdp1-/-;hTDP1 cells + 20 nM CPT, ATP luminescence, 48 h; also: nearly all actives have a fitted effect of over 55% in size
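Cell growth measured by CellTiter-Glo luminescence after a minimum 48 h, 37 C compound exposure with 20 nM CPT in Tdp1-knockout DT40 cells stably expressing hTDP1, seeded 400/well; qHTS titration format.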
TDP1 block – qHTS Assay for Inhibitors of Tyrosyl-DNA Phosphodiesterase (TDP1). Tyrosyl-DNA phosphodiesterase 1 (Homo sapiens), Q9NUW8. recombinant TDP1, AlphaScreen DNA substrate cleavage. Potency, µM (highest dose often 130 µM), usual class: inhibitors. 350,000 compounds, 0.28% hits. AID 485290, 2010; also: nearly all actives have a fitted effect of over 40% in size
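Here, a 5' biotin and 3' phosphotyrosine-FITC DNA oligonucleotide reports Tdp1 activity: intact substrate bridges AlphaScreen beads, while cleavage leaves a 3' phosphate and drops signal. All incubations at room temperature.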
Gal4-VP16 FLuc – VP16 counterscreen qHTS for inhibitors of ROR gamma transcriptional activity; Drosophila S2 Gal4-VP16 UAS-luciferase, luminescence, 20 h; Potency, µM (series often up to 53.6 µM), usual class: inhibitors; 310,000 compounds, 3.5% hits; AID 2546, 2010;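 also: Gal4-VP16 expression switched on by copper sulfate through the metallothionein promoter; nearly all actives have a fitted effect of over 50% in size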
RORgamma inh – qHTS for inhibitors of ROR gamma transcriptional activity; 310,000 compounds, 5.4% hits; Potency, µM (doses to about 53.6 µM), hits mostly inhibitors; AID 2551, 2010; Drosophila S2 Gal4-RORgamma UAS-luciferase reporter, 20 h; also: nearly all actives have a fitted effect of over 60% in size
Target sequence (P51450 whole entry, looked up, the tested form may be a part): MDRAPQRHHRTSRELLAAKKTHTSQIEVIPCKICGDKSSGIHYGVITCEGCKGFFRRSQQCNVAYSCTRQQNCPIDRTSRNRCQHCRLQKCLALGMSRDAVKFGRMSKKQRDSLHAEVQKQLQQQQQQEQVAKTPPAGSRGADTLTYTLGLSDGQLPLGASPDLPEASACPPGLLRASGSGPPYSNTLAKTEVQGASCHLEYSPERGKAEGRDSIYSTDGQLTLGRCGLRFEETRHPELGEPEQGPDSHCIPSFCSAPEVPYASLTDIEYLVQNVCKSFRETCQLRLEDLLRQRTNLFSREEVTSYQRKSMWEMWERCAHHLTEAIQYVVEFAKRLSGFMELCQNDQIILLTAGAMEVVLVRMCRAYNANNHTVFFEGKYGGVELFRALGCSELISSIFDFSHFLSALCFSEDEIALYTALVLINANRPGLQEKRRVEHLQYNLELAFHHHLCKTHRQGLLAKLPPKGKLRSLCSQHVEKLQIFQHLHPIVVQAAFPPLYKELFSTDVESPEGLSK
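Using a luciferase readout, inhibitors were identified by reduced reporter activity in Drosophila cells coexpressing a copper-inducible Gal4–ROR gamma fusion and UAS-driven Photinus luciferase, incubated 20 hr after 700 uM copper sulfate.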
Of the large screens only hits and unclear results are named; the others gave an inactive call. Calls follow the shape of the dose curve; as a rule, active = well fitted curve in the direction sought with a large enough effect; inconclusive = small, poorly fitted or top-dose-only effect, or another doubt; inactive = no such curve, though single readings can be large; an effect the other way counts as inactive or inconclusive.

COC(=O)c1ccc(-n2c(C)cc(C(=O)CSc3ccc(NC(C)=O)cc3)c2C)cc1	DT40 TDP1 no CPT 23.1µM, DT40 TDP1 CPT inconclusive, RORgamma inh inconclusive
COCCCNC(=O)c1ccc(NC(=O)N2CCCCc3ccccc32)cc1	none (no result: Gal4-VP16 FLuc, RORgamma inh)
O=C(CCN1CCN(Cc2ccccc2)CC1)Nc1cccc(Br)c1	DT40 TDP1 no CPT 16µM, DT40 TDP1 CPT 16µM (no result: TDP1 block)
Cc1ccc(CS(=O)Cc2ccc(C(=O)N3CCN(c4ccccn4)CC3)o2)cc1 (centres undefined)	DT40 TDP1 no CPT inconclusive, DT40 TDP1 CPT 21µM
O=C(c1ccc2c(c1)OCCO2)C1CCN(C(=O)Nc2ccc(F)cc2)CC1	DT40 TDP1 no CPT 18.4µM, DT40 TDP1 CPT inconclusive (no result: TDP1 block)
Cc1cccc2sc(NC(=O)C3c4ccccc4Oc4ccccc43)nc12	DT40 TDP1 no CPT inconclusive, DT40 TDP1 CPT 12µM
CC1=C(C)CS(=O)N(S(=O)(=O)c2ccccc2)C1 (centres undefined)	DT40 TDP1 no CPT 10µM, DT40 TDP1 CPT 23µM, Gal4-VP16 FLuc 11µM, RORgamma inh 8.9µM
Cc1cc(C(=O)CSc2nc3ccccc3c(=O)n2C)c(C)n1Cc1ccc2c(c1)OCO2	DT40 TDP1 no CPT 6.5µM, DT40 TDP1 CPT 5.8µM
CC(C)S(=O)(=O)c1csc(NC(=O)Nc2cc(Cl)ccc2Cl)c1Cl	DT40 TDP1 no CPT inconclusive, DT40 TDP1 CPT 16µM
CC(=O)N1CCOc2ccc(S(=O)(=O)NCC3CCC(C(=O)Nc4ccc(C)cn4)CC3)cc21 (centres undefined)	DT40 TDP1 no CPT 13µM, DT40 TDP1 CPT 15µM, Gal4-VP16 FLuc inconclusive
O=C(CCc1ccc(S(=O)(=O)NC2CCCCC2)cc1)NCc1ccc(Cl)cc1	DT40 TDP1 no CPT inconclusive, DT40 TDP1 CPT inconclusive, RORgamma inh inconclusive
CCc1ccc(CNC(=O)c2cc(-c3ccc(Cl)s3)nc3ccccc23)cc1	DT40 TDP1 no CPT inconclusive, DT40 TDP1 CPT inconclusive (no result: Gal4-VP16 FLuc, RORgamma inh)
CC1CCCC(NC(=O)COC(=O)Cc2c[nH]c3ccccc23)C1C (centres undefined)	none
O=S1(=O)CCN=C2SC3=C(CCCC3)N21	none
Cc1cc(C(=O)COC(=O)c2cc(O)c3ccccc3c2O)c(C)n1CC1CCCO1 (centres undefined)	DT40 TDP1 no CPT inconclusive, DT40 TDP1 CPT 16µM, RORgamma inh 16µM
NS(=O)(=O)c1ccc(NC(=O)COC(=O)C2CC2)cc1	none (no result: Gal4-VP16 FLuc, RORgamma inh)
C[C@@H]1CN(Cc2ccc3c(c2)CN(C(=O)c2ccc(Oc4ccccc4)o2)CCO3)C[C@H](C)O1	DT40 TDP1 no CPT 12µM (no result: TDP1 block, Gal4-VP16 FLuc, RORgamma inh)
O=C(N/N=C/c1cn(-c2ccccc2)nc1-c1cccs1)c1ccc(Cl)cc1	DT40 TDP1 no CPT inconclusive, DT40 TDP1 CPT inconclusive, Gal4-VP16 FLuc 5.01µM, RORgamma inh 2.51µM
Cc1ccc(OCC(=O)Nc2ccc(CN3CCOCC3)cc2)cc1C	DT40 TDP1 no CPT inconclusive
Cc1cc(Br)ccc1NC(=O)CN1C(=S)NC(C)(C)CC1C (centres undefined)	DT40 TDP1 no CPT inconclusive
O=C(Nc1nccs1)c1ncc(Cl)c(Cl)c1Cl	DT40 TDP1 no CPT 15µM, DT40 TDP1 CPT 21µM, Gal4-VP16 FLuc 4µM, RORgamma inh 7.9µM (no result: TDP1 block)
CCO[C@H]1OC(C(=O)N2CCN(C)CC2)=C[C@@H](c2ccc(C(F)(F)F)cc2)[C@@H]1CCCO	none
NC(=O)C1=C[C@H](c2coc3ccccc3c2=O)C[C@H](OCCCCO)O1	none
CC(=O)OC1c2ccccc2C(=O)N1Cc1ccccc1Cl (centres undefined)	none
CCCCCCCCCCCCCCOc1ccc(C(=O)O)o1	TDP1 block 40µM (no result: DT40 TDP1 no CPT, DT40 TDP1 CPT)
COc1ncccc1C(=O)N1CCCC(C(=O)Nc2cccc(-c3ccc(F)cc3)c2)C1 (centres undefined)	DT40 TDP1 no CPT 12µM, DT40 TDP1 CPT 21µM (no result: TDP1 block, Gal4-VP16 FLuc, RORgamma inh)
CCOc1ccc(C(=O)N2CCn3c2nc2ccccc23)cc1	none
O=c1c2ccccc2nc(-c2ccco2)n1Cc1ccccc1	DT40 TDP1 no CPT inconclusive, DT40 TDP1 CPT inconclusive, Gal4-VP16 FLuc inconclusive
Cc1ccc(-c2nnn(CC(=O)N(Cc3ccccc3)C(C(=O)NC(C)(C)C)c3ccncc3)n2)o1 (centres undefined)	none
O=C(NC1CCCCC1)C(c1ccc(F)cc1)N(Cc1ccco1)C(=O)CN1C(=O)c2ccccc2S1(=O)=O (centres undefined)	DT40 TDP1 no CPT 18µM, DT40 TDP1 CPT inconclusive, Gal4-VP16 FLuc inconclusive
Cc1cccc2c1NC(=O)C21N2CCCC2C(C(=O)c2ccc3ccccc3c2)C12C(=O)Nc1ccccc12 (centres undefined)	DT40 TDP1 no CPT 26µM, DT40 TDP1 CPT inconclusive
O=C(CCNC(=O)c1ccco1)Nc1cccc(Br)c1	none

From PubChem BioAssay
